# Results from PubChem BioAssay (NCATS).
# Inconclusive results are not listed. Values without a mark were called inactive. Active and inactive are the calls of the source. The call rests on the fitted dose curve; in most records, active means well fitted cell-killing curve with a large enough effect; inconclusive means small, poorly fitted or top-dose-only effect, or effect the other way; inactive means no such curve, though single readings can be large or run the other way.
# Assay: Quantitative highthroughput screen to assess conditional lethalithy of SEM cells grown in RPMI1640 with dialyzed fetal bovine serum (RPMI+ds) (AID 1963884); further: nearly all actives have a fitted effect of over 35% in size;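 on viability: 100% = DMSO control wells and 0% = empty wells without cells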
# Conditions: SEM B-ALL cells, RPMI+dialyzed FBS, CellTiter-Glo viability, 48 h; series mostly up to 45.8 µM; viability: at the top concentration
# How it was run: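 Each medium arm—HPLM with 10% dialyzed FBS, or RPMI1640 with 5 mM glucose and 10% untreated or dialyzed FBS—was screened against an 11-point, 3-fold compound titration for 48 h at 37 °C, with CellTiter-Glo luminescence as endpoint.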
# Potency means the concentration at half of the fitted maximal effect.
SMILES,Potency,viability
CNC(=O)c1c(-c2ccc(F)cc2)oc2cc(N(CCO)S(C)(=O)=O)c(C3CC3)cc12,264 nM (active),
NC1(c2ccc(-c3nc4ccn5c(=O)[nH]nc5c4cc3-c3ccccc3)cc2)CCC1,1480 nM (active),
CN(C)CCOC(c1ccccc1)c1ccccc1,,82.2%
COc1cc2nc(N3CCN(C(=O)c4ccco4)CC3)nc(N)c2cc1OC,7430 nM (active),
c1nc2nc(Nc3ccc(N4CCOCC4)cc3)nc(NC3CCCCC3)c2[nH]1,2350 nM (active),
Cn1c(=O)c2c(ncn2CC(O)CO)n(C)c1=O (stereo not given),,111%
Cc1nc(N)sc1-c1ccnc(Nc2ccc(N3CCOCC3)cc2)n1,2090 nM (active),
COc1cc(-c2nn(C3CCC(N4CCN(C(C)=O)CC4)CC3)c3ncnc(N)c23)ccc1NC(=O)c1cc2ccccc2n1C (stereo not given),,93.9%
O=C(Nc1ccc(OC(F)(F)F)cc1)c1sccc1NCc1ccnc2ccccc12,7430 nM (active),
C[C@H](NC(=O)C(=O)Nc1ccccc1C(C)(C)C)C(=O)N[C@@H](CC(=O)O)C(=O)COc1c(F)c(F)cc(F)c1F,5260 nM (active),
Cc1cn[nH]c1,,91.9%
C[C@]12C=CC(=O)C=C1CC[C@@H]1[C@@H]2C(=O)C[C@@]2(C)[C@H]1CC[C@]2(O)C(=O)CO,,92.9% [at 23.2 µM]
CNC(=O)c1c(F)cccc1Nc1nc(Nc2cc3c(cc2OC)CCN3C(=O)CN(C)C)nc2[nH]ccc12,296 nM (active),
c1cnc2cc3c(cc2n1)C1CNCC3C1,,88.5%
CCCCCCCCCC(=O)N[C@@H](Cc1c[nH]c2ccccc12)C(=O)N[C@H](CC(N)=O)C(=O)N[C@@H](CC(=O)O)C(=O)N[C@@H]1C(=O)NCC(=O)N[C@@H](CCCN)C(=O)N[C@@H](CC(=O)O)C(=O)N[C@H](C)C(=O)N[C@@H](CC(=O)O)C(=O)NCC(=O)N[C@H](CO)C(=O)N[C@@H]([C@@H](C)CC(=O)O)C(=O)N[C@@H](CC(=O)c2ccccc2N)C(=O)O[C@@H]1C,,98.1%
